HT1080-NT tox: kills 2HG-producing HT-1080-NT fibrosarcoma cells | AID 686970 | 1.6% of 360,000 active | HT-1080-NT fibrosarcoma viability, CellTiter-Glo ATP luminescence, 48 h | Potency, µM (highest dose often 46.1 µM), without a hit: top-dose activity, negative = less viability, hits mostly cytotoxic;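 note: NT is the 2HG producing partner of a matched IDH1 knockdown line; potency is the fitted concentration of half-maximal effect; 0% = DMSO-treated cells and -100% = media-only wells without cells; nearly all actives have a fitted effect of over 55% in size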
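A 48-hour cytotoxicity screen used HT-1080-NT cells plated 2 hours before compound delivery. ATP-based CellTiter-Glo luminescence measured viability, normalized to DMSO and no-cell controls.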
HT1080 IDH1KD tx: toxicity to HT-1080 IDH1 knockdown cells (counter line); HT-1080 IDH1 knockdown viability, ATP luminescence, 48 h; Potency, µM (series often up to 46.1 µM), for the others: at the top dose activity, negative = toxicity, actives largely listed as cytotoxic; 2% of 360,000 active; AID 686971;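 note: potency is the fitted concentration of half-maximal effect; 0% = DMSO wells and -100% = cell-free medium wells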
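Viability of IDH1-knockdown HT-1080 fibrosarcoma cells was assessed by CellTiter-Glo after 48 h at 37 °C with titrated compound; concentration-effect curves were classified by fit quality and response size.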
DT40 TDP1 CPT: DT40-hTDP1 cell growth loss with CPT. Potency, µM (titrated, usually from 46.2 µM), for inactives: at the top dose activity change, negative = growth inhibition, hits mostly inhibitors. chicken DT40 Tdp1-/-;hTDP1 cells + 20 nM CPT, ATP luminescence, 48 h. 12% of 420,000 active. AID 686979; note: potency is the fitted concentration of half-maximal effect; nearly all actives have a fitted effect of over 55% in size
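Chicken DT40 Tdp1-/- cells stably complemented with human TDP1 were seeded at 400 cells/well in medium containing 20 nM camptothecin, exposed to pin-transferred compounds, and grown at 37 °C for at least 48 hr. Viability was read as ATP luminescence.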
TDP1 cell noCPT: qHTS for Inhibitors of human tyrosyl-DNA phosphodiesterase 1 (TDP1): qHTS in cells in absence of CPT | DT40 Tdp1-/- hTDP1 cells, no CPT, ATP luminescence, 48 h | Potency, µM (doses to about 46.2 µM), inactives show at the top dose activity change, negative = growth inhibition, usual class: inhibitors | 15% of 420,000 active; note: potency is the fitted concentration of half-maximal effect; nearly all actives have a fitted effect of over 55% in size
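No-CPT arm: Tdp1-/-;hTDP1 DT40 cells (400/well) plus compounds, incubated ≥48 hr at 37 °C. Readout CellTiter-Glo luminescence.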
IL-1B inflam inh: inflammasome signaling inhibition, IL-1 beta readout; THP-1 LPS/ATP IL-1B secretion, AlphaLISA, 16 h; hits give low values; activity change, % at 57.5 µM; 4.7% of 360,000 active; in the data active = activity change below about -50%; inconclusive = mostly about -30% to -49%
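Secreted IL-1B measured by AlphaLISA bead assay after 16 h compound exposure of THP-1 cells; compounds (final up to 57.5 uM) added 1 h before LPS (250 ng/mL) and ATP (1.25 mM) stimulation; lower signal means less secretion.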
ELG1 DNA repair: ELG1-dependent DNA repair inhibition; HEK293T ELG1-luciferase reporter, luminescence, 16 h; DNA damage induced by 5-fluorouridine; Potency, µM (top dose mostly 46.1 µM), inactives show at the highest dose activity change, negative = inhibition, most hits filed as inhibitors; 2.3% of 330,000 active; AID 504467; note: potency is the fitted concentration of half-maximal effect; nearly all actives have a fitted effect of over 55% in size
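Luminescence from the luciferase reporter, measured 30 min after ONE-Glo reagent at room temperature, was the read-out. Beforehand, 2,000 cells per well were exposed for 16 hr at 37 °C to 5-fluorouridine together with compound or vehicle.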
* hit, by the source's call; i = inactive; ? = inconclusive; . = no result given. In the library only some 19% were active in any assay of this set; here they are far more common. Unless noted, calls come from the whole dose curve; as a rule, active = well fitted curve in the direction sought with a large enough effect; inconclusive = small, poorly fitted or top-dose-only effect, or another doubt; inactive = no such curve, though single readings can be large; an effect the other way counts as inactive or inconclusive. Unless noted, % is set by controls: 0 for no effect and ±100 for the full control effect.

SMILES	HT1080-NT tox	HT1080 IDH1KD tx	DT40 TDP1 CPT	TDP1 cell noCPT	IL-1B inflam inh	ELG1 DNA repair
CCS(=O)(=O)c1c(Nc2ccc(F)c(Cl)c2)sc(C(=O)c2ccccc2)c1N	.	.	-19%	?	.	.
C#CCOC(=O)CCCC(=O)NCCCCCCCC	0%	-7%	-2%	?	19	17%
CCCC[C@@H]1Cc2[nH][nH]c(=O)c2[C@H](c2ccc3ccccc3c2)O1	0%	23µM*	-1%	18µM*	-12	.
COc1ccc(-c2cn3cccnc3n2)cc1Br	1%	0%	5%	?	0	?
CCc1ccccc1Nc1nn2c(=O)c3ccc(C(=O)NCc4ccc(C)cc4)cc3nc2s1	.	.	?	8.2µM*	.	.
COCCOC(=O)C1=C(C)N=C2SCCC(=O)N2C1c1ccc(OCc2ccccc2)c(OC)c1 (stereo unspecified)	.	.	-18%	-6%	.	.
Cc1ccc(C)c(N2CCN(C(=O)CN(C)S(=O)(=O)c3ccc4c(c3)CCC(=O)N4)CC2)c1	0%	-6%	?	16µM*	-8	23µM*
CCC(=O)Nc1ccc(NC(=S)NC(=O)/C=C/c2ccccc2)cc1	-23%	-13%	?	7.3µM*	?	5%
O=C1[C@@H]2Cc3c([nH]c4ccccc34)C(c3cccc([N+](=O)[O-])c3)N2C(=O)CN1CCCO (stereo partly specified)	-17%	-22%	-21%	-5%	0	4%
Cc1ccc(S(=O)(=O)CCC(=O)OC(C)C(=O)N2CCc3ccccc32)cc1 (stereo unspecified)	1%	0%	-5%	-18%	8	4%
CN(CCN1CCOCC1)C(=O)c1cc(COc2ccc(F)c(F)c2)on1	-1%	1%	-24%	-17%	i	?
COC(=O)[C@@H]1[C@H]2SC(C)(C)[C@H](C(=O)OC)N2C(=O)N1Cc1cc2ccccc2n1S(=O)(=O)c1ccccc1	.	.	?	13µM*	.	.
COc1ccc(-c2cc(=O)c3cc(OC)ccc3o2)cc1	9%	7%	4%	-21%	-19	?
CCCn1c(C)cc(C(=O)CSc2nnc3n(CCC)c(=O)c4ccccc4n23)c1C	.	.	.	.	.	7%
Cc1ccccc1NC(=O)c1ccc(Cl)c(NC(=O)c2ccncc2)c1	5%	13%	-5%	-16%	21	-17%
Cc1ccccc1OCCCn1c(-c2ccc(Cl)cc2)nc2ccccc2c1=O	.	.	-12%	0%	.	.
COc1cccc(N2CCN(C(=O)CCCCCn3c(=S)[nH]c4cc5c(cc4c3=O)OCO5)CC2)c1	9%	10%	21µM*	?	0	4%
COc1cc(OC)c2c(-c3ccccc3)cc(=O)oc2c1C(CCN1CCCCC1)c1ccc2c(c1)OCO2 (stereo unspecified)	1%	-14%	9.2µM*	7.3µM*	-4	-4%
CCc1c(C)nc2nncn2c1NCc1ccc(Cl)cc1	.	.	8.2µM*	4.6µM*	.	.
O=C(NC(=S)Nc1ccccc1N1CCOCC1)c1ccc(-c2ccccc2F)o1	7%	14%	13µM*	23µM*	-10	?
O=C(C[n+]1ccc(C(=O)c2ccccc2)cc1)Nc1ccccc1OC(F)F	-7%	-15%	?	16µM*	-14	-1%
CCC(=O)N1CCc2cc(S(=O)(=O)N3CCc4ccccc4C3)ccc21	14%	7%	?	-26%	15	?
COc1ccc(-c2cc(C3CC3)nc(SCC(=O)c3cccs3)c2C#N)cc1	16%	12%	?	12µM*	4	-4%
O=C(NC1CCCC1)C1CCN(C(=O)c2cccc(Cl)c2)CC1	5%	9%	8%	-17%	13	0%
COc1ccccc1N1CCN(/N=C\c2ccccc2)CC1	22%	18%	-3%	-1%	-5	0%
SMILES	HT1080-NT tox	HT1080 IDH1KD tx	DT40 TDP1 CPT	TDP1 cell noCPT	IL-1B inflam inh	ELG1 DNA repair
CC(C)c1ccc(NC(=O)CSc2nc3ccccc3nc2N2CCCC2)cc1	16%	7%	18µM*	13µM*	9	4%
COC(C[C@H](O)C[C@H](O)[C@H](C)OCc1ccccc1)OC	1%	10%	2%	-1%	24	21%
CCOC(=O)c1c(-c2ccccc2)oc2ccc(O)c(CN3CCCC3)c12	?	?	23µM*	21µM*	-60*	0%
CCOc1ccc(C(Nc2cccnc2)c2cc(Cl)c3cccnc3c2O)cc1 (stereo unspecified)	-26%	15µM*	?	15µM*	0	-21%
CCCOc1ccc(F)cc1-c1cc(C(=O)Nc2ccc(OC)cc2OC)[nH]n1	7%	8%	?	18µM*	-13	.
CCc1cccc(NC(=O)CCn2c(=O)c3cccn3c3cccnc32)c1	.	.	-22%	-17%	.	.
CCOC(=O)c1c(NC(=O)CSc2nnc(-c3c[nH]c4ccccc34)n2CCOC)sc2c1CCCC2	?	-24%	23µM*	15µM*	-18	-27%
CCOc1ccc2nc(N/C(N)=N/C(=S)Nc3cccc(C)c3)nc(C)c2c1	16%	5%	18µM*	21µM*	?	-3%
COc1ccc(CC(=O)NCCc2csc3nc(-c4ccccc4F)nn23)cc1	.	.	?	-20%	.	.
O=C(Nc1ccc(F)c(Cl)c1)c1cc(C2CCCCN2C(=O)c2ccc3c(c2)CCO3)on1 (stereo unspecified)	-5%	0%	16µM*	21µM*	-21	.
O=[N+]([O-])c1ccc(N/N=C/c2sc(N3CCOCC3)nc2-c2ccccc2)c(S(=O)(=O)Nc2ccccc2Cl)c1	0%	-11%	3.3µM*	1.8µM*	-21	?
FC(F)(F)c1cnc(C(c2ccccn2)c2ncn[nH]2)c(Cl)c1 (stereo unspecified)	-14%	-13%	?	?	78	26µM*
CN(/N=C/c1ccc(O)cc1O)c1nc(-c2ccccc2)cc(-c2ccccc2)n1	?	?	21µM*	12µM*	-24	?
Cc1ccc(-c2nc(CN3CCCCC3)cc(CN3CCCCC3)c2O)cc1	2%	11%	-13%	?	-15	?
Cc1nc(NC2CCCCC2)c2nnn(Cc3ccccc3Cl)c2n1	-8%	-3%	?	?	1	?

Screening results: PubChem, National Center for Advancing Translational Sciences (NCATS)
